{
  "source": "the supplement of paper PMC10849652",
  "note": "The full data set covers some 7,900 targets. This sample favours those with a hit. About 0.6% of all pairs of compound and target were hits.",
  "data": [
    {"compound": "CC1=C2C(=CC=C1)N=C(N(C2=O)C3=CC=CC=C3C)CN4C=NC5=C(N=CN=C54)N", "experiment": "log2 fold change, soluble protein after heating vs DMSO (PISA); higher = thermal stabilisation; K562 cells, 10 uM, 30 min; active = over 0.2 and 3.5 SD of the protein, either way, in both replicates (recomputed)", "outline": "(§1)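 For each measurement, 10 μM compound was applied for 30 min to K562 cells at 2×10^6 cells/mL. Aliquots were heated for 3 min across 48°C-58°C, pooled, and extracted in PBS with 0.5% NP-40 at 4°C; the supernatant after 21,000xg for 90 min was soluble protein. This was quantified by TMTpro 16plex LC-MS/MS with channel sums equalised, and thermal stability was reported relative to control samples from duplicates, on a log2 fold-change scale.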", "values": [
      {"target": "H3-3A (UniProt P84243)", "log2 fold change": "0.154 (inactive)"},
      {"target": "HPCAL1 (UniProt P37235)", "log2 fold change": "0.047 (inactive)"},
      {"target": "GPS2 (UniProt Q13227)", "log2 fold change": "0 (inactive)"},
      {"target": "FLNA (UniProt P21333)", "log2 fold change": "0.049 (inactive)"},
      {"target": "HDAC7 isoform 5 (UniProt Q8WUI4)", "log2 fold change": "-0.004 (inactive)"},
      {"target": "GSTO1 (UniProt P78417)", "log2 fold change": "-0.002 (inactive)"},
      {"target": "GLRX3 (UniProt O76003)", "sequence (O76003 whole entry, looked up)": "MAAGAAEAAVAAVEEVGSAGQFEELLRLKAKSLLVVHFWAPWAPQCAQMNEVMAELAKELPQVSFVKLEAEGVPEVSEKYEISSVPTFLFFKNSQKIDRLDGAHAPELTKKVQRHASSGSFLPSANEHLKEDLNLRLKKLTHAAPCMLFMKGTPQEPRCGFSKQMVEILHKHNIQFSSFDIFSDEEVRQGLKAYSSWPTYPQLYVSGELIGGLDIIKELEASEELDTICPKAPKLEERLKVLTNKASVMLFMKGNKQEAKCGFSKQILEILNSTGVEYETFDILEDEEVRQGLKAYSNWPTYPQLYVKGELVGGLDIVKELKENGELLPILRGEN", "log2 fold change": "0.072 (inactive)"},
      {"target": "GOLGA6B (UniProt A6NDN3)", "log2 fold change": "0.19 (inactive)"},
      {"target": "FCHO1 (UniProt O14526)", "log2 fold change": "0.125 (inactive)"},
      {"target": "GAK (UniProt O14976)", "sequence (O14976 whole entry, looked up)": "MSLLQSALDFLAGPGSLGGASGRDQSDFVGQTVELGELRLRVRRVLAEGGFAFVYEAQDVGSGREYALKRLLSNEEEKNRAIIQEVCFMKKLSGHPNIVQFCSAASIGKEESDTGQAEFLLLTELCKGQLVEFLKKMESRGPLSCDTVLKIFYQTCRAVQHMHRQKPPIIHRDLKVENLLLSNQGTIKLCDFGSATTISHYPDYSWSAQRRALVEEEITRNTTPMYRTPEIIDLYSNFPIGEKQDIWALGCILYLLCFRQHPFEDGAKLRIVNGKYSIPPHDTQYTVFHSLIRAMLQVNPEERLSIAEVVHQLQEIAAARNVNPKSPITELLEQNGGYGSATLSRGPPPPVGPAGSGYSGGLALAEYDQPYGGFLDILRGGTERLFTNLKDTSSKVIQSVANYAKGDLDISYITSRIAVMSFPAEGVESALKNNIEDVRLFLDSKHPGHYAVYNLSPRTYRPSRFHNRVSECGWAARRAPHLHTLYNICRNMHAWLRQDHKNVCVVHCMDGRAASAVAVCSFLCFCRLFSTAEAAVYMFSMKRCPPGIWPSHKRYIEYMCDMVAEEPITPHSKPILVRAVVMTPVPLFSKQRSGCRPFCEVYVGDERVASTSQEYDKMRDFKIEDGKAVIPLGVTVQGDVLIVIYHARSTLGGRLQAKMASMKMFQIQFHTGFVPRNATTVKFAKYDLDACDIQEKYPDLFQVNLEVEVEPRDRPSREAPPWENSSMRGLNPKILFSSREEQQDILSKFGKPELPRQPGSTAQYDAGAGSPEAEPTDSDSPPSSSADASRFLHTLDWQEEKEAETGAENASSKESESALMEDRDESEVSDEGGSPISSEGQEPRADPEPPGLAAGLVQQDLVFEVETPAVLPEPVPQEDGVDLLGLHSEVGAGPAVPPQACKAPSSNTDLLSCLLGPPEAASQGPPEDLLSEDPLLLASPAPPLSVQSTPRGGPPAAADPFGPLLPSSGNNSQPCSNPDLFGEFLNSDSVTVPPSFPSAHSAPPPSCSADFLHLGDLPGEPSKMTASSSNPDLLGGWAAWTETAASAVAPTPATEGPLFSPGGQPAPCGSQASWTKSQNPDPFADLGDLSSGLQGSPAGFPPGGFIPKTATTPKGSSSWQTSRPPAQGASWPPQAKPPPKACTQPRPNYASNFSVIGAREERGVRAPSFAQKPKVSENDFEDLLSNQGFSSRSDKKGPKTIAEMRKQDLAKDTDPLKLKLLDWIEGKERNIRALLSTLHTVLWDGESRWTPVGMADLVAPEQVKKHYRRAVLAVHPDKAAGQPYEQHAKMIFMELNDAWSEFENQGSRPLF", "log2 fold change": "-0.032 (inactive)"},
      {"target": "FIZ1 (UniProt Q96SL8)", "log2 fold change": "-0.097 (inactive)"},
      {"target": "ICMT (UniProt O60725)", "log2 fold change": "0.115 (inactive)"},
      {"target": "FHOD1 (UniProt Q9Y613)", "log2 fold change": "0.086 (inactive)"},
      {"target": "FBXO6 (UniProt Q9NRD1)", "sequence (Q9NRD1 whole entry, looked up)": "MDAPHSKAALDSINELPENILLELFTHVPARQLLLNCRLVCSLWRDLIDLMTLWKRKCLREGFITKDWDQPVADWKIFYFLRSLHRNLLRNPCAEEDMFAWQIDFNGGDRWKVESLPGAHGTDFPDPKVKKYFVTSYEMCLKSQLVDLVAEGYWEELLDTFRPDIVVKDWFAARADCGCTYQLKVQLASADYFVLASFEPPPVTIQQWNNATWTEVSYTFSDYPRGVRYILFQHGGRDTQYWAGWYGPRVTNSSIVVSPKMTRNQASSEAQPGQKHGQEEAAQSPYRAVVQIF", "log2 fold change": "0.041 (inactive)"},
      {"target": "GSE1 (UniProt Q14687)", "log2 fold change": "0.008 (inactive)"},
      {"target": "GREB1 (UniProt Q4ZG55)", "log2 fold change": "0.175 (inactive)"},
      {"target": "FIBP (UniProt O43427)", "sequence (O43427 whole entry, looked up)": "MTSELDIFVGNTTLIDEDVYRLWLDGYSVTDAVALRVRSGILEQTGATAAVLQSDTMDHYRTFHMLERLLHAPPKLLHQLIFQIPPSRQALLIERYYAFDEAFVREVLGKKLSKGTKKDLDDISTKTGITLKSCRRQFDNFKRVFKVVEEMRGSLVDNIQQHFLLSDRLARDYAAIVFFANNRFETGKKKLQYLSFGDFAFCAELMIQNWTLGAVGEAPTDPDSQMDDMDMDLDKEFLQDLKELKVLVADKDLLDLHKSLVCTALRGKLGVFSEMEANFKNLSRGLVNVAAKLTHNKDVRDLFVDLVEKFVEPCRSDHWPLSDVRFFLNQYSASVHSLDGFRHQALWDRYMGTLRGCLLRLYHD", "log2 fold change": "0.042 (inactive)"},
      {"target": "GEMIN5 (UniProt Q8TEQ6)", "sequence (Q8TEQ6 whole entry, looked up)": "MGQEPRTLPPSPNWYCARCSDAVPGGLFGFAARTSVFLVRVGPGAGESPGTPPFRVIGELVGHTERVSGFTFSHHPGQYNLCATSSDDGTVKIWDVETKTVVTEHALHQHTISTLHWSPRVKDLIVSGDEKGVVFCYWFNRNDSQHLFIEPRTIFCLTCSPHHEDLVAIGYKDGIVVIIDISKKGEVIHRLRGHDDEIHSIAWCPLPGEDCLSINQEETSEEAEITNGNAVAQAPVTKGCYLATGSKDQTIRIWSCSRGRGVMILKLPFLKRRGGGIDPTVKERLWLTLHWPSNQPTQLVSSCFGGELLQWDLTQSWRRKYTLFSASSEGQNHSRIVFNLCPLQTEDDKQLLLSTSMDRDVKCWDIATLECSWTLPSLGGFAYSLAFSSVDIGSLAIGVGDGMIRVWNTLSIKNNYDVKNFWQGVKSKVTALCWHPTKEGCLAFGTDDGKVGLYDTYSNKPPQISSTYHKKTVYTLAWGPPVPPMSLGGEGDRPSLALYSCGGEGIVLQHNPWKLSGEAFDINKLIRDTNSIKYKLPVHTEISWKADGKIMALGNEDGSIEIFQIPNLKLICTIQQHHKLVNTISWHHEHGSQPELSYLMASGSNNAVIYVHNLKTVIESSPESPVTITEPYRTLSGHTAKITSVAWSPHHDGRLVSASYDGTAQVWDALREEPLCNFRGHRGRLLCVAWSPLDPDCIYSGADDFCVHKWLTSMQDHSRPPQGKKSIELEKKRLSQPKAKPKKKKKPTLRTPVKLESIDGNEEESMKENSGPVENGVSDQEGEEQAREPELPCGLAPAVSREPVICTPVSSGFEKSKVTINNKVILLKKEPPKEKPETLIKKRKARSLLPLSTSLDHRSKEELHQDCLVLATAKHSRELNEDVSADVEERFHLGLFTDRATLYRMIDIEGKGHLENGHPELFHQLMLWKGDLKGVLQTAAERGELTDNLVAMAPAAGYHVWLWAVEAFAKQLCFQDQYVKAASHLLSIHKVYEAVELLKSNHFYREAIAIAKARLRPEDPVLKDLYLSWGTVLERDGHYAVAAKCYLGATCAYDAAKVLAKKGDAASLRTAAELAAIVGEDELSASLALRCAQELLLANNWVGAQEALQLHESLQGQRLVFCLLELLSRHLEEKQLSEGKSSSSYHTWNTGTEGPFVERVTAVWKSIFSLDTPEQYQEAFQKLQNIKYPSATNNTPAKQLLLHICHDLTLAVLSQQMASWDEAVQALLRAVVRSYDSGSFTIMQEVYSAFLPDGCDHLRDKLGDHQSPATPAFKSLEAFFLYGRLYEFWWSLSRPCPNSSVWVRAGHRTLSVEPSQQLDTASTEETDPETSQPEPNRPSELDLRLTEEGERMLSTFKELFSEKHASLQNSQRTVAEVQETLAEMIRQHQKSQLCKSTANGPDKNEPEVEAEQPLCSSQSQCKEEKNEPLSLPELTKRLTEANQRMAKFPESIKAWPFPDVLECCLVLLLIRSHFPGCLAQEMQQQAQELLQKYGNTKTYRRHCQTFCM", "log2 fold change": "0.022 (inactive)"},
      {"target": "HMGN1 (UniProt P05114)", "log2 fold change": "-0.119 (inactive)"},
      {"target": "FKBP4 (UniProt Q02790)", "sequence (Q02790 whole entry, looked up)": "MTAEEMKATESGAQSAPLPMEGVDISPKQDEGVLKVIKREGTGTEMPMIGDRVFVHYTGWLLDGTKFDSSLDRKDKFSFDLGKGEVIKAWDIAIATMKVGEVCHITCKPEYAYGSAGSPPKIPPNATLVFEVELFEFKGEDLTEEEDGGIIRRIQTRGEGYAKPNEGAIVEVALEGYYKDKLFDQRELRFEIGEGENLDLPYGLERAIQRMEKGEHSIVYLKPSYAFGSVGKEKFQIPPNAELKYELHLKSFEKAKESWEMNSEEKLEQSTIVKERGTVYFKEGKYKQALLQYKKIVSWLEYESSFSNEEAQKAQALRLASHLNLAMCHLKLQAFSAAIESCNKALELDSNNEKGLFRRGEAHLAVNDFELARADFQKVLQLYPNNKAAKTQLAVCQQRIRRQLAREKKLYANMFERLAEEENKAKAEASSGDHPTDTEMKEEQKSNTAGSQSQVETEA", "log2 fold change": "0.037 (inactive)"},
      {"target": "FBXO42 (UniProt Q6P3S6)", "sequence (Q6P3S6 whole entry, looked up)": "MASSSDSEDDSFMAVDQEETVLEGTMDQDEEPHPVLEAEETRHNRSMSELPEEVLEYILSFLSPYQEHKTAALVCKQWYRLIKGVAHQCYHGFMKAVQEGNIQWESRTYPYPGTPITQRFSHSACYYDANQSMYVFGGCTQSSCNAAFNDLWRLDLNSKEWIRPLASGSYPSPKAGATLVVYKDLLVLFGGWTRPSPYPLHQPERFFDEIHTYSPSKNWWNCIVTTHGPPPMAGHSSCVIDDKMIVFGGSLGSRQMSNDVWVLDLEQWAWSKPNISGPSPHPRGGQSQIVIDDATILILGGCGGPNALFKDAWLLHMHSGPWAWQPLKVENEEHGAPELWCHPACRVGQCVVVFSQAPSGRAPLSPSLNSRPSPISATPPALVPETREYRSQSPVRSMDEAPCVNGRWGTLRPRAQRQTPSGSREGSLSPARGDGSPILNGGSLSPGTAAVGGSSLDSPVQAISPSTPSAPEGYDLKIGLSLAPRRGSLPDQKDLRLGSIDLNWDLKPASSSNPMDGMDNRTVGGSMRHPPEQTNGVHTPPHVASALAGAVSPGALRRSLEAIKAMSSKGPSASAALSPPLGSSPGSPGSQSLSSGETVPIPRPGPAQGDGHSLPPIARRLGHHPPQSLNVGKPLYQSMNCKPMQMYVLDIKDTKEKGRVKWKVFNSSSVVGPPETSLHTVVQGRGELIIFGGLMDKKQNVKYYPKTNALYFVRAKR", "log2 fold change": "0.094 (inactive)"},
      {"target": "IGF2 isoform 3 (UniProt P01344)", "log2 fold change": "0.077 (inactive)"},
      {"target": "HNRNPK isoform 3 (UniProt P61978)", "log2 fold change": "0.074 (inactive)"},
      {"target": "FOXO3 (UniProt O43524)", "log2 fold change": "0.012 (inactive)"},
      {"target": "IFI30 (UniProt P13284)", "log2 fold change": "-0.06 (inactive)"},
      {"target": "HS1BP3 (UniProt Q53T59)", "log2 fold change": "-0.001 (inactive)"},
      {"target": "GAB2 (UniProt Q9UQC2)", "log2 fold change": "-0.059 (inactive)"},
      {"target": "FCF1 (UniProt Q9Y324)", "log2 fold change": "-0.362 (inactive)"},
      {"target": "FERMT3 (UniProt Q86UX7)", "log2 fold change": "0.053 (inactive)"},
      {"target": "FYB1 isoform 3 (UniProt O15117)", "log2 fold change": "0.005 (inactive)"},
      {"target": "GEMIN2 (UniProt O14893)", "log2 fold change": "-0.049 (inactive)"},
      {"target": "HIC2 (UniProt Q96JB3)", "log2 fold change": "-0.048 (inactive)"}
    ]},
    {"compound": "Cc1sc2c(c1C)C(c1ccc(Cl)cc1)=N[C@@H](CC(=O)OC(C)(C)C)c1nnc(C)n1-2", "experiment": "log2 fold change, soluble protein after heating vs DMSO (PISA); higher = thermal stabilisation; K562 cells, 10 uM, 30 min; active = over 0.2 and 3.5 SD of the protein, either way, in both replicates (recomputed)", "outline": "as §1", "values": [
      {"target": "H3-3A (UniProt P84243)", "log2 fold change": "-0.058 (inactive)"},
      {"target": "HPCAL1 (UniProt P37235)", "log2 fold change": "-0.011 (inactive)"},
      {"target": "GPS2 (UniProt Q13227)", "log2 fold change": "0.039 (inactive)"},
      {"target": "FLNA (UniProt P21333)", "log2 fold change": "0.019 (inactive)"},
      {"target": "HDAC7 isoform 5 (UniProt Q8WUI4)", "log2 fold change": "-0.026 (inactive)"},
      {"target": "GSTO1 (UniProt P78417)", "log2 fold change": "-0.013 (inactive)"},
      {"target": "GLRX3 (UniProt O76003)", "log2 fold change": "-0.033 (inactive)"},
      {"target": "FCHO1 (UniProt O14526)", "log2 fold change": "0.022 (inactive)"},
      {"target": "GAK (UniProt O14976)", "log2 fold change": "0.078 (inactive)"},
      {"target": "HNRNPUL1 (UniProt M0R247)", "log2 fold change": "0.204 (inactive)"},
      {"target": "ICMT (UniProt O60725)", "log2 fold change": "0.07 (inactive)"},
      {"target": "FBXO6 (UniProt Q9NRD1)", "log2 fold change": "-0.041 (inactive)"},
      {"target": "GREB1 (UniProt Q4ZG55)", "log2 fold change": "0.037 (inactive)"},
      {"target": "FIBP (UniProt O43427)", "log2 fold change": "-0.105 (inactive)"},
      {"target": "GEMIN5 (UniProt Q8TEQ6)", "log2 fold change": "0.021 (inactive)"},
      {"target": "HMGN1 (UniProt P05114)", "log2 fold change": "0.027 (inactive)"},
      {"target": "FKBP4 (UniProt Q02790)", "log2 fold change": "0.004 (inactive)"},
      {"target": "FBXO42 (UniProt Q6P3S6)", "log2 fold change": "0.141 (inactive)"},
      {"target": "HNRNPK isoform 3 (UniProt P61978)", "log2 fold change": "0.061 (inactive)"},
      {"target": "IDH3A isoform 2 (UniProt P50213)", "log2 fold change": "-0.069 (inactive)"},
      {"target": "FOXO3 (UniProt O43524)", "log2 fold change": "0.125 (inactive)"},
      {"target": "IFI30 (UniProt P13284)", "log2 fold change": "0.004 (inactive)"},
      {"target": "GAB2 (UniProt Q9UQC2)", "log2 fold change": "0.396 (inactive)"},
      {"target": "FCF1 (UniProt Q9Y324)", "log2 fold change": "0.248 (inactive)"},
      {"target": "FERMT3 (UniProt Q86UX7)", "log2 fold change": "-0.018 (inactive)"},
      {"target": "FYB1 isoform 3 (UniProt O15117)", "log2 fold change": "-0.017 (inactive)"},
      {"target": "HIC2 (UniProt Q96JB3)", "log2 fold change": "0.205 (inactive)"}
    ]},
    {"compound": "c1ccc([C@@H]2C[C@H]2NC2CCNCC2)cc1", "experiment": "log2 fold change, soluble protein after heating vs DMSO (PISA); higher = thermal stabilisation; K562 cells, 10 uM, 30 min; active = over 0.2 and 3.5 SD of the protein, either way, in both replicates (recomputed)", "outline": "as §1", "values": [
      {"target": "H3-3A (UniProt P84243)", "log2 fold change": "-0.102 (inactive)"},
      {"target": "HPCAL1 (UniProt P37235)", "log2 fold change": "0.032 (inactive)"},
      {"target": "FLNA (UniProt P21333)", "log2 fold change": "-0.008 (inactive)"},
      {"target": "HDAC7 isoform 5 (UniProt Q8WUI4)", "log2 fold change": "-0.003 (inactive)"},
      {"target": "GSTO1 (UniProt P78417)", "log2 fold change": "0.007 (inactive)"},
      {"target": "GLRX3 (UniProt O76003)", "log2 fold change": "-0.018 (inactive)"},
      {"target": "FCHO1 (UniProt O14526)", "log2 fold change": "-0.065 (inactive)"},
      {"target": "GAK (UniProt O14976)", "log2 fold change": "-0.209 (inactive)"},
      {"target": "FIZ1 (UniProt Q96SL8)", "log2 fold change": "0.044 (inactive)"},
      {"target": "HNRNPUL1 (UniProt M0R247)", "log2 fold change": "0.122 (inactive)"},
      {"target": "FHOD1 (UniProt Q9Y613)", "log2 fold change": "-0.034 (inactive)"},
      {"target": "FBXO6 (UniProt Q9NRD1)", "log2 fold change": "-0.032 (inactive)"},
      {"target": "GSE1 (UniProt Q14687)", "log2 fold change": "1.45 (active)"},
      {"target": "GREB1 (UniProt Q4ZG55)", "log2 fold change": "-0.1 (inactive)"},
      {"target": "FIBP (UniProt O43427)", "log2 fold change": "-0.011 (inactive)"},
      {"target": "GEMIN5 (UniProt Q8TEQ6)", "log2 fold change": "0.005 (inactive)"},
      {"target": "HMGN1 (UniProt P05114)", "log2 fold change": "0.048 (inactive)"},
      {"target": "FKBP4 (UniProt Q02790)", "log2 fold change": "-0.029 (inactive)"},
      {"target": "FBXO42 (UniProt Q6P3S6)", "log2 fold change": "0.077 (inactive)"},
      {"target": "IDH3A isoform 2 (UniProt P50213)", "log2 fold change": "-0.059 (inactive)"},
      {"target": "FOXO3 (UniProt O43524)", "log2 fold change": "-0.039 (inactive)"},
      {"target": "IFI30 (UniProt P13284)", "log2 fold change": "0.048 (inactive)"},
      {"target": "HS1BP3 (UniProt Q53T59)", "log2 fold change": "-0.203 (inactive)"},
      {"target": "GAB2 (UniProt Q9UQC2)", "log2 fold change": "-0.034 (inactive)"},
      {"target": "FERMT3 (UniProt Q86UX7)", "log2 fold change": "-0.019 (inactive)"},
      {"target": "FMR1 (UniProt Q06787)", "log2 fold change": "-0.038 (inactive)"},
      {"target": "GEMIN2 (UniProt O14893)", "log2 fold change": "0.025 (inactive)"},
      {"target": "HIC2 (UniProt Q96JB3)", "log2 fold change": "0.078 (inactive)"}
    ]}
  ]
}
